# In the library only some 6% were active in any assay of this set; here they are far more common.
# D1 ag – activates the human D1 dopamine receptor | P21728 | hit rate 1% among 360,000 | AID 504660 | HEK293 T-REx D1 cells, calcium flux, agonist mode | activation, % at 2 µM; in the data active = activation above about 30%; also: 0% is about no effect
#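 Agonism was scored from calcium flux recorded over 180 s (1 read/s) after pintool compound addition, following a 10-cycle baseline. Cells were inducible force-coupled HEK293 TREx D1, plated overnight at 30 C and loaded with no-wash calcium dye.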
# D3 antag – antagonists of human D3 dopamine receptor. D3R cells, DiscoveRx beta-arrestin luminescence, antagonist mode; hits give low values. AID 652054. hit rate 2.5% among 360,000. P35462. max response, negative = inhibition, %; in the data active = max response below about -50%; inconclusive = no clear call, values can overlap the other calls; also: % is scaled to controls: 0 for no effect and ±100 for the full control effect
# Target sequence (P35462 whole entry, looked up): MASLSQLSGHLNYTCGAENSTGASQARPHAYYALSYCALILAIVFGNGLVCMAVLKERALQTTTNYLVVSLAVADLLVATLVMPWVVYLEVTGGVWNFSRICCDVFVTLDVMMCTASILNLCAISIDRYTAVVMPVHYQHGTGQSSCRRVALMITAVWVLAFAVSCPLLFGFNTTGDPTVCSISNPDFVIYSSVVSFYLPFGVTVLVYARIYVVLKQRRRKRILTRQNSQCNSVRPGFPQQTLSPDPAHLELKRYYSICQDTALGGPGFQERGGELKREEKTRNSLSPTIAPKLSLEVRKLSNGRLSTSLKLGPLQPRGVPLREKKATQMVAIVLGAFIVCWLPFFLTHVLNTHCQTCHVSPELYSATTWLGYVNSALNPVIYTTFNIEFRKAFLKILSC
#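 Cells expressing the human receptor were seeded at 1500 cells/well, incubated overnight at 37 degrees C in 5% CO2, then exposed to library compounds with dopamine controls for 90 minutes at 37 degrees C before luminescent detection.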
# D1 antagonist – blocks dopamine activation of the human D1 receptor. P21728. HEK293 TREx D1 cells, calcium flux, dopamine EC80; hits give low values. activity change, negative = inhibition, % at 10 µM. hit rate 3.2% among 360,000; in the data active = activity change below about -30%; also: % is scaled to controls: 0 for no effect and ±100 for the full control effect
#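 Antagonism measured as reduced calcium response to an EC80 dopamine addition following 180 s compound pre-read; cells were inducible HEK293 Trex D1 plated overnight at 30 C, read kinetically at 1 cycle/sec.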
# DRD3 agonist – agonists of human D3 dopamine receptor | P35462 | D3R DiscoveRx beta-arrestin cells, luminescence, 90 min | max activation, % | hit rate 0.58% among 410,000 | AID 652048; in the data active = max activation above about 30%; also: 0% is about no effect
#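 Agonist-mode cell screen: cells plated at 1500/well and incubated overnight at 37 °C, then exposed to library compounds for 90 min at 37 °C. Detection reagent was added for 30–60 min at room temperature, and luminescence was read.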
# D1 potentiator – human D1 dopamine receptor positive modulation. P21728. HEK293 TREx D1 cells, calcium flux, dopamine EC20 potentiation. potentiation, % at 10 µM. hit rate 0.036% among 360,000; in the data active = potentiation above about 30%; also: 0% is about no effect
# * marks the source's active call; other numbers are inactive results; ? = inconclusive; · = no result shown.
SMILES,D1 ag,D3 antag,D1 antagonist,DRD3 agonist,D1 potentiator
O=C(CCn1c(=O)c2ccccc2n(Cc2cccnc2)c1=O)NCc1ccc2c(c1)OCO2,0,-59*,6,-3,-3
COc1ccc(-c2nnc(SCc3cc(=O)c4cc(C)cc(C)c4[nH]3)n2C)cc1,0,·,-22,1,-2
COc1ccc(CCNC(=O)C2COc3ccccc3C2)cc1OC (configuration not stated),5,·,1,-3,2
Cc1cc(OCC(=O)Nc2ccc(S(=O)(=O)N3CCN(C)CC3)cc2)ccc1Br,33*,-14,-72*,-2,-1
COc1ccc(Cl)cc1NC(=O)C(OC)c1ccccc1 (configuration not stated),8,-4,-18,5,1
COc1cc(-c2nc(C(=O)NC3CCN(Cc4ccccc4)CC3)cc3c2[nH]c2ccccc23)cc(OC)c1OC,2,-117*,-3,-63,7
COc1ccc(CNCC(O)COc2ccc(C(C)(C)c3ccccc3)cc2)cc1 (configuration not stated),33*,5,28,-19,9
COc1cc(N2C(=O)C=CC2=O)ccc1N1C(=O)C=CC1=O,·,-68*,·,-30,·
CCOc1ccc(NC(=O)Cc2csc(COc3cccc(C)c3)n2)cc1,-1,·,4,3,0
O=C1C(Cc2ccccc2)Nc2ncnc(N3CCc4ccccc4C3)c2N1Cc1ccc(Br)cc1 (configuration not stated),4,·,6,·,-3
CCC1Nc2ncnc(N3CCOCC3)c2N(Cc2ccccc2)C1=O (configuration not stated),2,-5,-2,-19,-5
CCOC(=O)c1cc(S(=O)(=O)N2CCN(c3cc(C)ccc3C)CC2)[nH]n1,7,·,-17,-13,-2
N#Cc1ccc(S(=O)(=O)N2CCCN(c3ccc(C(F)(F)F)cn3)CC2)cc1,3,-1,-36*,13,-4
COC(=O)c1sc2cccc(F)c2c1S(=O)(=O)N1CCN(c2ccccc2OC)CC1,2,·,-18,4,-3
Nc1cc2nc3ccccc3oc-2cc1=O,33*,?,-9,-9,0
COc1cccc(-n2c(=O)c3c(C)c(C(=O)N(C)C)sc3n(CC(=O)NCC3CCCO3)c2=O)c1 (configuration not stated),2,8,-30*,0,-15
Cc1nn(C)c(Cl)c1NC(=O)OCc1ccc(Cl)cc1Cl,25,31,-37*,10,-9
NC(=O)c1c(-c2cccs2)csc1N,1,-54*,0,4,4
Cc1ccc2c(c1C)NC(=O)CC2c1ccc(Cl)cc1Cl (configuration not stated),3,·,29,3,0
CC(=O)c1ccc(N2CCN(c3ncnc4onc(-c5ccc(Cl)cc5)c34)CC2)cc1,4,·,2,4,-1
COc1cccc(C(=O)N2CCN(C(=O)C3COc4ccccc4O3)CC2)c1 (configuration not stated),3,13,-32*,8,-2
O=C(c1ccc(CS(=O)(=O)c2ccc(Br)cc2)o1)N1CCCCCC1,33*,-3,-24,4,·
Cc1nnc(SCC(=O)Nc2cccc(S(=O)(=O)N(C)c3ccccc3)c2)s1,34*,41,6,34*,-2
COc1cccc2c1C(=O)c1c(O)c3c(c(O)c1C2=O)C[C@@](O)(C(=O)CO)C[C@@H]3O[C@H]1C[C@H](N)[C@H](O)[C@H](C)O1,34*,-15,-7,-7,-4
Cc1ccc(NC(=S)NC2CC3CCC(C2)N3Cc2ccco2)c(C)c1 (configuration not stated),6,-10,-43*,-15,-7
SMILES,D1 ag,D3 antag,D1 antagonist,DRD3 agonist,D1 potentiator
COc1cc(NC(=O)NCCN2CCN(c3ccc(Cl)cc3)CC2)ccc1C,64*,?,-18,-12,-7
CCS(=O)(=O)n1nc(-c2ccco2)nc1NCc1ccc(C(C)C)cc1,1,·,6,4,0
Clc1nssc1=Nc1ccc(Br)cc1,34*,5,-11,5,-6
Cc1ccc(CN2CCN(c3cccc4[nH]ccc34)CC2)cc1,9,-82*,-21,30,-17
CCOc1ccccc1NC(=O)Nc1nnc(N2CCCC(C)C2)s1 (configuration not stated),7,·,-5,0,-2
Cc1ccc(CCNC(=O)Cn2ncc3c([nH]c4ccc(C)cc43)c2=O)cc1,2,·,10,-7,2
O=C(NC1CCCCCCC1)c1cccc(Cl)c1,2,2,4,-6,0
CCN(CC)S(=O)(=O)c1ccc2nc(NC(=O)c3cccnc3)sc2c1,2,·,11,1,1
CC(=O)c1cccc(NC(=O)c2noc3c2CSc2ccccc2-3)c1,1,·,-9,1,4
CC(=O)N1CCc2cc(Br)cc(S(=O)(=O)CCC(=O)N3CCN(c4ccc(F)cc4)CC3)c21,-1,·,-8,8,-1
Cc1ccc(N(C(=O)c2cccc(C)c2)S(=O)(=O)c2ccc(Cl)cc2)cc1,2,·,-16,3,2
CC(C)NC(=O)Nc1cccc(Cl)c1,2,-2,-40*,6,3
O=C(Cn1cnc2onc(-c3ccc(F)cc3)c2c1=O)Nc1cccc(C(F)(F)F)c1,16,·,-19,1,-1
COc1ccccc1C(=O)Nc1c(C(=O)N(C)c2ccccc2)sc2nc(C)cc(C)c12,0,·,-15,5,-3
CCOC(=O)C1=C(CS(=O)(=O)c2ccc(C)cc2)NC(=O)NC1c1ccc(C(C)C)cc1 (configuration not stated),6,·,31,-16,2
CC(=O)c1cn(-c2ccc(Cl)cc2)c(=O)[nH]c1=O,0,3,-32*,-5,-1
CCOc1ccc(CCNC(=O)c2ccc(CSCc3ccccc3C)o2)cc1OCC,36*,·,-22,5,-3
CC1=C(C#N)C(c2cn(-c3ccccc3)nc2-c2cccs2)C(C#N)=C(C)N1,2,26,-14,33*,2
O=C(NCCc1ccc(Cl)cc1)C1COc2ccccc2C1 (configuration not stated),0,·,-4,-9,6
CC(C)c1cnc2c(c1SCC(=O)NCc1ccccc1Cl)c(=O)n(C)c(=O)n2C,1,·,-7,2,-2
CCN(CC)c1ccc(N=Cc2ccc(N(CC)CC)cc2O)cc1,0,-19,-8,-8,-5
CN(C)S(=O)(=O)c1cccc(NC(=O)CSc2nnnn2-c2ccccc2)c1,15,30,-41*,-3,-6
COc1ccc(NC(=O)CN(C)C(=O)c2cccc(-n3cccc3)c2)cc1,0,-13,4,3,4
COc1ccc(C(=O)NCCC(=O)NCc2cc(=O)n(C)c(=O)n2C)cc1,1,6,-51*,2,-4
Cc1ccc(NC(=S)NC2CCCC2)cc1C,0,-21,1,3,7

# Source: PubChem
